# In all, about 310,000 compounds went through this assay and about 14,000 (4.5%) showed an effect of 50% or more. Effects have a minus sign here. The list comes from a sample in which strong results are over-represented; it also holds similar structures and randomly drawn compounds.
# Target: human ether-à-go-go-related gene (hERG) potassium channel (human, UniProt Q12809)
# Assay: primary screen, population patch clamp on CHO cells stably expressing hERG; higher = less effect of the substance
# 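Further: peak tail current of the secondary pulse compared with the same well before compound.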
# human ether-à-go-go-related gene (hERG) potassium channel, sequence (Q12809 whole entry, looked up): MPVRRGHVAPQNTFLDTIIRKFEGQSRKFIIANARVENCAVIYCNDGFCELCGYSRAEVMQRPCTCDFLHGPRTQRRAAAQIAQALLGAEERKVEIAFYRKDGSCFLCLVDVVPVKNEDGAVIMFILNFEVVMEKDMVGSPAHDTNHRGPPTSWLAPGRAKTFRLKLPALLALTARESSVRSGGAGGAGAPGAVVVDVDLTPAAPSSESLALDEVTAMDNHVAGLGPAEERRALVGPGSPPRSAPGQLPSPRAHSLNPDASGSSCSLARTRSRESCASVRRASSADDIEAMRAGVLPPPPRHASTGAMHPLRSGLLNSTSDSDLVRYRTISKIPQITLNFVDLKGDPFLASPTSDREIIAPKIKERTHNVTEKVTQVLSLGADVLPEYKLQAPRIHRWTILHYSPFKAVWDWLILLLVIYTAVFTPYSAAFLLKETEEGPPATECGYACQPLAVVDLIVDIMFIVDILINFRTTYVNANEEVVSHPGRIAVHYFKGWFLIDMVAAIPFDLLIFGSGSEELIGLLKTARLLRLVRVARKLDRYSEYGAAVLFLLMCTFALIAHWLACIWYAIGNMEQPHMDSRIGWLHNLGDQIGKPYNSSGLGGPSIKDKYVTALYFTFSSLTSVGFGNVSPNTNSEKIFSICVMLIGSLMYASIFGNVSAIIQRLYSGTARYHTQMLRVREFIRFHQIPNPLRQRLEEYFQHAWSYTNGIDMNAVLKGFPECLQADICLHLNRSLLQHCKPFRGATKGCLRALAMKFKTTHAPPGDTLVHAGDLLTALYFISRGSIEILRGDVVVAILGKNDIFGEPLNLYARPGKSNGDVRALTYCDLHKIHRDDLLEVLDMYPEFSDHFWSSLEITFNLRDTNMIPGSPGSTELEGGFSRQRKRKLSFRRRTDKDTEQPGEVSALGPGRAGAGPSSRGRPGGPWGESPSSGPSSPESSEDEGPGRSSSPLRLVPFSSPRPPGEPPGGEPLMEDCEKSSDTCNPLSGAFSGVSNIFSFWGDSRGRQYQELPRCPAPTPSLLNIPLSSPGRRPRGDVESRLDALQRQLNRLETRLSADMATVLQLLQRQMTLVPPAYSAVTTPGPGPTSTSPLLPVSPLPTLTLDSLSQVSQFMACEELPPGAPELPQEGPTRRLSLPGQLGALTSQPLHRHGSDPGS
row,SMILES,"hERG current change (%, negative = inhibition) at 10uM [%]"
1,CCN(CC(O)COc1ccc(OCC(O)CN(CC)C2CCCCC2)cc1)C1CCCCC1 (centres unmarked),22.2
2,COc1ccc2ncc(S(=O)(=O)c3ccccc3)c(N3CCN(c4ccccc4)CC3)c2c1,-8.4
3,CCOC(=O)N1CCN(Cc2nc3ccc([N+](=O)[O-])cc3c(=O)n2-c2ccccc2F)CC1,-69.9
4,CCC(=O)NN1CCN(c2ccncc2S(=O)(=O)N2CCCCC2)CC1,5.14
5,CC1(C)CC(=O)C(Sc2ccccc2[N+](=O)[O-])=C(O)C1,4.99
6,Cc1ccc(C)n1-c1cccc(S(=O)(=O)N2CCOCC2)c1,7.55
7,COc1ccc(-c2nc(CN3CCN(C(=O)c4ccco4)CC3)c(C)o2)cc1OC,1.8
8,O=S(=O)(c1ccccc1)c1cnn(-c2ccccc2)c1-c1ccc(F)cc1,-0.19
9,COc1cccc(C(=O)NCCNC(=O)c2cnccn2)c1,19.5
10,CCCCC1CC1C(=O)Nc1ncc2c(n1)CC(C)(C)CC2=O (centres unmarked),-57.5
11,CC[n+]1c(/C=C2/C=C(C)CC(C)C2)sc2ccccc21.[I-] (centres unmarked),-3.25
12,O=C(COc1coc(CN2CCN(c3ccccc3)CC2)cc1=O)Nc1ccccc1F,-3.41
13,O=C(O)C1CCN(C(=O)COc2ccc(Br)cc2)CC1,38
14,O=[N+]([O-])c1ccccc1/C=C/CN1CCCCC1CO (centres unmarked),5.49
15,CSCCC1NC(=O)N(CC(=O)Nc2c(Cl)cc(Cl)cc2Cl)C1=O (centres unmarked),-2.68
16,Br.N=C1c2ccccc2CN1c1ccc(N2CCOCC2)c(S(=O)(=O)Nc2ccc(Cl)cc2)c1,-81
17,O=C(COC(=O)c1cccnc1)c1ccc(Cl)cc1,4.51
18,Cn1ccc(C(=O)NC(=S)N2CCSCC2)n1,9.2
19,CCOc1ccccc1NC(=O)c1ccccc1-c1nc(-c2ccccc2OC)no1,-35.6
20,COc1ccc2c(-c3ccccc3)cc(N3CCOCC3)nc2c1.O=C(O)C(=O)O,3.22
21,O=C(O)CN1C(=O)/C(=C2\SC(=S)N(C(Cc3ccccc3)C(=O)O)C2=O)c2ccccc21 (centres unmarked),2.15
22,Cc1ccc(N2C(=O)NC(=O)/C(=C\c3cn(CC(=O)O)c4ccccc34)C2=O)cc1,16.8
23,COc1ccc(/C=N/Nc2nncc3ccccc23)c(OC)c1,10.7
24,Cc1ccc2nc3c(cc(C(=O)NCc4ccco4)c(=N)n3Cc3ccco3)c(=O)n2c1,-77

row,SMILES,"hERG current change (%, negative = inhibition) at 10uM [%]"
1,Cc1nnc(SCC(=O)Nc2ccccc2)n1CCc1ccccc1,-33
2,CC(=O)N1CCN(c2nc(CC(C)C)c3c(c2C#N)CCC3)CC1,-9.82
3,CN(CCNC(=O)C1CCCN(c2ncnc3c2nc2n3CCCCC2)C1)Cc1ccccc1 (centres unmarked),-29.1
4,CC(CNC(=O)Cn1ccc2cc(S(=O)(=O)N3CCCC3)ccc21)c1ccccc1 (centres unmarked),-9.17
5,O=C(NNCC(O)COc1ccccc1)c1ccccc1 (centres unmarked),1.06
6,CCOC(=O)C1=C(CS(=O)(=O)c2ccccc2)NC(=O)NC1c1ccccc1OCC (centres unmarked),-4.89
7,O=C(NCc1ccco1)NC12CC3CC(CC(C3)C1)C2,14.5
8,COc1cccc(-n2c(SCC(=O)NC(C)(C)C)nnc2-c2ccoc2C)c1,-64.5
9,Cc1ccc(CNC(=O)CCC(=O)N2CC(C)Oc3ccccc32)cc1 (centres unmarked),-28
10,O=C(CN1CCN(Cc2ccc(Cl)cc2)CC1)N/N=C/c1cccs1,-67.2
11,CCOc1ccc(C(=O)NC2CC3CCCC(C2)N3CC(C)C)cc1 (centres unmarked),-41.1
12,COc1ccccc1N(C)S(=O)(=O)c1ccc(C(=O)NCC2CCCCC2)cc1,-3.05
13,CC1CCC(NC(=O)C2CCN(c3c4c(nc5ncnn35)CCC4)CC2)CC1 (centres unmarked),-19.3
14,O=C(CSc1ccc2nnc(-c3ccccc3)n2n1)N1CCCCC1,-59.7
15,COc1ccc(OCC(=O)N2CCN(C(=O)COc3ccc(Br)cc3)CC2)cc1,-71.9
16,COc1ccccc1-c1nnc(SCC(=O)NC2CCCCC2)o1,-27.4
17,O=C(NCC1CCCCC1)c1ccc([N+](=O)[O-])cc1,-16
18,COc1ccccc1CN1CC(C(=O)N2CCOCC2)CCC1=O (centres unmarked),-14.6
19,CCN(CC(=O)Nc1cccc(OC)c1)C(=O)c1cccc(S(=O)(=O)N2CCc3ccccc32)c1,-1.63
20,CCc1ccc(S(=O)(=O)Nc2c(C)n(C)n(-c3ccccc3)c2=O)cc1,-2.47
21,O=C(Nc1cc(S(=O)(=O)N2CCOCC2)ccc1N1CCOCC1)c1cn2ccccc2n1,-52.3
22,CC(C)(C)OC(=O)N1CCC(Cc2cc(-c3ccccc3)no2)(C(=O)O)CC1,12.1
23,CC1CCN(c2ccc3nnc(CCC(=O)N4CCN(c5ccc(F)cc5)CC4)n3n2)CC1,-66.2
